Compounds with a hit are over-represented: about 6% of the library has one in this group of screens.
D3 antag = D3 dopamine receptor (human) antagonism. max response, negative = inhibition, %. 360,000 compounds, 2.5% hits. P35462. D3R cells, DiscoveRx beta-arrestin luminescence, antagonist mode; hits give low values; in the data active = max response below about -50%; inconclusive = no clear call, values can overlap the other calls; also: % is scaled to controls: 0 for no effect and ±100 for the full control effect
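Cells expressing the human receptor were seeded at 1500 cells/well, incubated overnight at 37 degrees C in 5% CO2, then exposed to library compounds with dopamine controls for 90 minutes at 37 degrees C before luminescent detection.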
D3 ag = activates the human D3 dopamine receptor; D3R DiscoveRx beta-arrestin cells, luminescence, 90 min; max activation, %; P35462; 410,000 compounds, 0.58% hits; AID 652048; in the data active = max activation above about 30%; also: 0% is about no effect
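Cells at 1500/well, incubated overnight, then treated with pinned compounds (dopamine as control) for 90 min at 37 degrees C. DiscoveRx reagent added for 30 - 60 minutes at room temperature; luminescence read.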
D1 potentiator = potentiators of human D1 dopamine receptor | AID 504651 | 360,000 compounds, 0.036% hits | potentiation, % at 10 µM | HEK293 TREx D1 cells, calcium flux, dopamine EC20 potentiation | P21728; in the data active = potentiation above about 30%; also: 0% is about no effect
Target sequence (P21728 whole entry, looked up): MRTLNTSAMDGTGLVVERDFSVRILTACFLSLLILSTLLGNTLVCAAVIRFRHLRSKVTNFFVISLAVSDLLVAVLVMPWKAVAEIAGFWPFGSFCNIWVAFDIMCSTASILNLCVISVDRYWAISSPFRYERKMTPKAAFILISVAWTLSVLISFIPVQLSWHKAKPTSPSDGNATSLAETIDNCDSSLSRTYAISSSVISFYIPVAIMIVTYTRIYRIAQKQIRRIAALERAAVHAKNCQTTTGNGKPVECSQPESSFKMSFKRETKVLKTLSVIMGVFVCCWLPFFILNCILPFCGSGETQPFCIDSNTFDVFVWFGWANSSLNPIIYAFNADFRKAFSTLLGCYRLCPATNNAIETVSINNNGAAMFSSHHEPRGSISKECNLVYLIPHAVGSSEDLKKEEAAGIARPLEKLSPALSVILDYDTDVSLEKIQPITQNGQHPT
D1 ag = activates the human D1 dopamine receptor | P21728 | 360,000 compounds, 1% hits | HEK293 T-REx D1 cells, calcium flux, agonist mode | activation, % at 2 µM; in the data active = activation above about 30%; also: 0% is about no effect
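Inducible HEK293 T-REx D1 cells, force-coupled to calcium signalling, were plated at 4000 cells/well with tetracycline and held overnight at 30 C. After no-wash calcium dye loading, compound-evoked calcium rise over 180 s flagged agonists.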
D1 antagonist = blocks dopamine activation of the human D1 receptor; HEK293 TREx D1 cells, calcium flux, dopamine EC80; hits give low values; activity change, negative = inhibition, % at 10 µM; 360,000 compounds, 3.2% hits; AID 504652; in the data active = activity change below about -30%; also: % is scaled to controls: 0 for no effect and ±100 for the full control effect
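Cells carrying a force-coupled, tetracycline-inducible human D1 receptor report calcium flux. Each well gets a 10 s baseline, compound with 180 s monitoring, then an EC80 dopamine stimulus with a second 180 s kinetic read.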
* = called active by the depositor; ? = inconclusive; / = no result given; ! = not confirmed by another sample.

SMILES	D3 antag	D3 ag	D1 potentiator	D1 ag	D1 antagonist
C=C1CC2C3CCC4=CC(=O)C=C[C@]4(C)[C@@]3(F)[C@@H](O)C[C@]2(C)[C@@]1(O)C(=O)COC(C)=O (stereo partly drawn)	/	-7	/	/	/
COc1ccc(/C=C\c2onc(C)c2S(=O)(=O)N2CCC(C(=O)Nc3cccc(OC)c3)CC2)cc1	/	-14	0	10	-1
CCc1nn(C(C)C(=O)NCCN2CCN(c3cccc(C)c3C)CC2)c(=O)c2cc3occc3n12 (stereo not drawn)	-59*	-9	-8	5	-18
Cn1c(C(=O)N2CCC(C(=O)N3CCN(Cc4ccc5c(c4)OCO5)CC3)CC2)cc2sccc21	0	-9	6	3	-16
O=c1c2ccccc2cnn1Cc1n[nH]c(=S)n1-c1ccc(F)c(Cl)c1	-5	-2	1	1	22
O=C(c1ccc2c(c1)OCO2)C1CCCN(Cc2c(F)ccc(F)c2F)C1 (stereo not drawn)	-17	-13	-2	0	-29
Cc1ccc(S(=O)(=O)N2CCOCC2)cc1NC(=O)CNCc1cccnc1	21	80*	-1	4	-20
Cc1ccc(CNC(=O)c2cc3c(=O)n(Cc4cccnc4)ccc3nc2C)cc1	/	7	-4	1	4
CCN(c1ccccc1)c1nnc(NC(=O)Nc2ccc(C)cc2)s1	/	3	-3	-2	-34*
COc1ccc2c(c1)c1c(c(=O)n(Cc3ccccc3)c(=O)n1Cc1ccccc1Cl)n2C	/	3	-1	1	16
COc1ccc(NC(=O)CN2CCN(c3ccccc3Cl)CC2)cc1	-61*	-12	-3	1	2
Brc1ccc(-c2nnc(SCCC3OCCCO3)o2)cc1	30	2	1	3	-12
CCNc1nc(N)c(C(=O)c2ccc(Cl)s2)s1	-51*	-2	-4	1	4
COc1ccc2[nH]c(=O)c(CN(C(=O)c3cccnc3)c3ccccc3)cc2c1	-12	-1	36*	0	1
COc1ccc(C)cc1NC(=O)c1sc2nc(-c3ccc(F)cc3)cn2c1C	/	12	-1	1	12
COc1cc(NC(=O)CCc2c(C)nc3nc(-c4cc(OC)cc(OC)c4)nn3c2C)cc(OC)c1	/	-8	0	1	5
O=C1C(=Cc2ccncc2)CCCc2ccccc21	-10	-5	/	/	/
COc1cccc(NC(=O)c2ccc(CN3CCN(c4ccccc4)CC3)cc2)c1	-18	3	1	0	6
CC(Oc1ccccc1)C(=O)OCc1cc(=O)n2nc(C(C)C)sc2n1 (stereo not drawn)	/	-2	-3	7	-7
Cc1ccc2c(c1)c(=O)c1ccccc1n2CCCC(=O)Nc1c(F)cccc1F	/	14	0	-2	-9
COc1cccc(-c2csc(N3CCN(CC(=O)Nc4ccc5c(c4)OCO5)CC3)n2)c1	19	17	-9	0	-2
CC(C)N=c1c([N+](=O)[O-])nn(C)n1O	-1	4	-4	2	-58*
CC(=O)Nc1ccc(NC(=O)c2csc([C@@H]3O[C@H](CO)[C@H](O)[C@H](O)[C@H]3O)n2)cc1	11	5	/	/	/
NC(=O)c1ncn([C@@H]2O[C@H](CNCc3ccc(-c4cc(C(F)(F)F)ccc4Cl)o3)[C@@H](O)[C@H]2O)n1	-52*	-70	/	/	/
Cc1ccc2c(=O)cc(C(=O)Nc3sc4c(c3C(=O)NCc3cccnc3)CCCC4)oc2c1C	/	-10	-1	9	-8
SMILES	D3 antag	D3 ag	D1 potentiator	D1 ag	D1 antagonist
COc1ccccc1NC(=O)N1CC(=O)Nc2sc3c(c2C1c1ccccc1)CCCC3 (stereo not drawn)	/	3	2	1	4
Cc1cc(/C=N/n2cnnc2)c(C)n1-c1ccc(Cl)cc1Cl	-24	-14	-5	15	-35*
CCOC(=O)Cn1c(C2CC(=O)N(c3ccc(C)cc3)C2)nc2ccccc21 (stereo not drawn)	/	10	-4	9	-46*
c1cncc(-c2nc(NCCCn3ccnc3)c3ccccc3n2)c1	10	4	1	0	-38*
CCCC1=NN(C(=O)Cc2ccc([N+](=O)[O-])cc2)C(O)(C(F)(F)F)C1 (stereo not drawn)	5	7	-4	4	-10
CN(CCOCCOc1ccc(Cl)cc1Br)Cc1ccccc1	-64*	-18	-18	7	8
N=c1n(CCN2CCCCC2)c2ccccc2n1CC(O)c1cccc(Br)c1 (stereo not drawn)	-15	-20	-1	8	6
COc1ccc(C(CCNC(C)c2ccccc2)c2ccc(F)cc2)cc1 (stereo not drawn)	?	-8	4	56*	0
Cc1ccc2occ(CC(=O)N(Cc3ccc(N(C)C)cc3)C3CCS(=O)(=O)C3)c2c1 (stereo not drawn)	/	9	2	1	-43*
COc1cc(C(=O)Nc2ccc3c(c2)C(=O)c2ccccc2C3=O)cc(OC)c1OC	8	-1	-7	4	-50*
CCn1nc(NC(C)=O)c2cc3cccc(C)c3nc21	-5	0	4	1	-4
CCc1ccccc1OCC(=O)Nc1cccc(S(=O)(=O)N2CCCC2)c1	-11	3	2	13	-30*
CCCC[C@]12Cc3cc(OC)c(OC)cc3C(O1)C1=C(O2)C(=O)c2ccccc2C1=O	/	/	2	0	5
C#CCOCCOCCOCCNc1nc(N2CCN(C(=O)CCCCCCCCCCNC(=O)[C@H]([C@@H](C)CC)n3cc(CCCCCN)nn3)CC2)nc(N2CCN(C(=O)CCCCCCCCCCNC(=O)[C@@H]([C@H](C)O)n3cc(C)nn3)CC2)n1	7	-8	55*	156*	3
CC(C)(C)NCC(O)COc1c(F)cc(Br)cc1F (stereo not drawn)	-10	-31	-1	5	-1
COc1ccc(/C=C/c2ccncc2)cc1	22	-11	-9	2	-34*
COc1cc(C(=O)N2CCCCCCC2)ccc1OC1CCN(C(C)=O)CC1	3	2	6	5	2
COc1cc2c(cc1O)CCN[C@]21CS[C@@H]2c3c(OC(C)=O)c(C)c4c(c3[C@H](COC1=O)N1[C@@H]2[C@H]2c3c(cc(C)c(OC)c3O)C[C@@H]([C@@H]1O)N2C)OCO4	/	-14	/	/	/
COc1ccc(C(NC(=O)C2CCN(CCOc3ccc(F)cc3)CC2)c2cccs2)cc1 (stereo not drawn)	-68*	-24	/	/	/
CCOC(=O)N1CCC(Nc2c(NCCCN(CC)CC)c(=O)c2=O)CC1	-11	3	/	2	-7
Cc1ccc(C2=NN(C(=O)CCC(=O)O)C(c3cccc([N+](=O)[O-])c3)C2)cc1 (stereo not drawn)	-58*	-15	28	10	5
Clc1ccc(CNc2ccc(CNc3ncn[nH]3)cc2)cc1	0	1	-1	7	-11
CCOc1ccc(Cn2c(CNS(=O)(=O)c3cccs3)nc3cccnc32)cc1	/	8	-2	0	20
COc1ccc(S(=O)(=O)N(CC(=O)NCCc2ccccc2)c2ccc(Cl)cc2)cc1	/	-11	-3	40*	-20
